Reference: PubChem BioAssay (EPA / NIEHS)
Inconclusive results are not listed. Activity calls are given as the source filed them. How the source made its calls: active means hit-call score of the fitted dose curve at least 0.9, where 1 is the maximum; inconclusive means response in the unintended direction; inactive means score below 0.9.

Target: human Phosphodiesterase 4A1 (PDE4A1), PDE4A (gene 5141) (UniProt P27815)
Experiment: NVS_ENZ_hPDE4A1: NovaScreen (NVS) Enzymatic Assay for human Phosphodiesterase 4A1 (PDE4A1) (AID 2283191)
Method: NVS_ENZ_hPDE4A1 is a biochemical, single-readout assay that uses extracted gene-proteins in a cell-free assay. Measurements were taken 1 hour after chemical dosing in a 384-well plate.NVS_ENZ_hPDE4A1 is one of one assay component(s) measured or calculated from the NVS_ENZ_hPDE4A1 assay. It is designed to make measurements of enzyme activity, a form of enzyme reporter, as detected with fluorescence intensity signals by Fluorescence and electrophoretic mobility shift technology.Data from the assay component NVS_ENZ_hPDE4A1 was analyzed into 1 assay endpoint. This assay endpoint, NVS_ENZ_hPDE4A1, was analyzed in the positive analysis fitting direction relative to DMSO as the negative control and baseline of activity. Using a type of enzyme reporter, loss-of-signal activity can be used to understand changes in the enzymatic activity as they relate to the gene PDE4A. Furthermore, this assay endpoint can be referred to as a primary readout, because this assay has produced multiple assay endpoints where this one serves a enzymatic activity function. To generalize the intended target to other relatable targets, this assay endpoint is annotated to the esterase intended target family, where the subfamily is phosphodiesterase.
Binding assays used specific radioligands (tritiated, iodinated) with non-radioactive competitive displacement ligands in agonist or antagonist protocols (as indicated) and various reference compounds and inhibitors to titrate specific binding to receptors and transporters. Most enzyme assays (CYPs, kinases, phosphatases, proteases, HDACs) used recombinant protein and specific substrates (fluorescence mostly, some colorimetric and radioactive) and inhibitors, followed by a biochemical separation of substrate and product. All assays for the biochemical HTS were initially run in duplicate at a single concentration (10 uM for CYP450 assays and 25 uM for all others). Assay-chemical combinations meeting a pre-defined threshold (e.g., 30% inhibition and other criteria defined below) were then run in singleton concentration-response format with maximum concentration of 20 uM for CYPs and 50 uM for all others. Each assay was run with positive and negative controls, and concurrent controls on every plate. The follow-up (secondary) screen tested active chemical-pairs in concentration series, as well as a few additional assays not tested in the primary screen, some selected negative inactives, and several cases re-run in the concentration series for confirmatory purposes.

Sequence of human Phosphodiesterase 4A1 (PDE4A1), PDE4A (gene 5141) (P27815 whole entry, looked up): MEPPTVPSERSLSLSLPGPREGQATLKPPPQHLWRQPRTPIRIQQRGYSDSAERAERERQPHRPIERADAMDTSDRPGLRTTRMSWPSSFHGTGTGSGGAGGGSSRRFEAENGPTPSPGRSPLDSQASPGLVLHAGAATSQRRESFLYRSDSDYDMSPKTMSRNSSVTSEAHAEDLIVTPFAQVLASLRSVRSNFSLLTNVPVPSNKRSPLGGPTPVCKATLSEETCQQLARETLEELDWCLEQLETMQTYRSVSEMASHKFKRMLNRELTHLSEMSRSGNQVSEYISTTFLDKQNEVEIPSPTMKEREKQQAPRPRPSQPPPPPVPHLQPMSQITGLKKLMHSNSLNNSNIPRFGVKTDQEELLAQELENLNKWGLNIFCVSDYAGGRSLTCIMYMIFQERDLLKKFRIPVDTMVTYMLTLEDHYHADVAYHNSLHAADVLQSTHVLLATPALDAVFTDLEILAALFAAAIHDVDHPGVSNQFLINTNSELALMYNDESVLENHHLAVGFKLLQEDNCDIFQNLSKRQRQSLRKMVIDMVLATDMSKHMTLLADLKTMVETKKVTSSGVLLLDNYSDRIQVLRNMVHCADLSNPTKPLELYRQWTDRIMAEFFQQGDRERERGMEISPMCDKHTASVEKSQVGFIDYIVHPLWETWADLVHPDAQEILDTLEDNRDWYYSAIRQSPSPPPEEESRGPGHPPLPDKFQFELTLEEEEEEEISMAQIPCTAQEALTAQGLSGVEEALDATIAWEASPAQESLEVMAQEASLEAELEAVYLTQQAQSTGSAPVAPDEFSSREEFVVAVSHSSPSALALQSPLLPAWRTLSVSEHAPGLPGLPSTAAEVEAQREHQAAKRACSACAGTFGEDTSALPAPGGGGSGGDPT

outcome, inactive:
COc1ccc(OC(F)(F)F)cc1CN[C@H]1CCCN[C@H]1c1ccccc1, C/C=C/C=C/C(=O)O, CN(C)C(=O)NC1(c2ccccc2)CCN(CCC[C@]2(c3ccc(Cl)c(Cl)c3)CCCN(C(=O)c3ccccc3)C2)CC1, CCc1cc(C2=C(C(=O)O)N(c3ccccc3C(F)(F)F)S(=O)(=O)c3ccccc32)cc2c1OCO2, CC(C)NCC(O)c1ccc(O)c(O)c1 (stereo unspecified), O=C1NC(=O)C(c2ccccc2)(c2ccccc2)N1, CN(C)CCCN(C)CCCN(C)C

AC50, active:
COc1ccc(C(=O)Nc2nc3ccccc3c(NCc3ccccc3)c2C#N)cc1 17.7 µM, Nc1nc(Cl)nc2c1ncn2[C@H]1C[C@H](O)[C@@H](CO)O1 9.18 µM, CCCCCCCCCCCCCCOS(=O)(=O)O 18.6 µM, CCCCc1nc2cccnc2n1Cc1ccc(-c2ccccc2-c2nnn[nH]2)cc1 11.6 µM
